SMILES strings stand for the structures. Among all 2,300 compounds or so, about 1,000 (43%) were called active. No rule for the calls is given here. The set was probably picked from earlier hits. This is one part of the list. Measured potencies and affinities stand elsewhere.

This test is described as follows: PhoP regulon inhibitor project modified counter assay, GFP fluorescence readout, dose response (AID 1985). As to conditions: S. Typhi, 4 h; series mostly up to 150 µM.
As to `COc1ccc(S(=O)(=O)NCCSCc2ccco2)cc1Cl`, the compound was classed as inactive.

As to `CCN1CCCC1Cn1cnc2c([nH]c3ccc(Cl)cc32)c1=O` (stereo not drawn), the result was inactive.

As for `Clc1ccc(CONc2ncnc3nonc23)c(Cl)c1`, the compound was classed as inactive.

For the compound `CCCCCCCCn1ccc(=N)cc1`, the compound was classed as inactive.

For the compound `O=c1c2ccccc2nc(-c2ccoc2)n1CCc1ccccc1`, the compound was called inactive.

For the compound `O=C(On1c(-c2ccccc2)nc2ccccc2c1=O)c1ccco1`, the outcome was inactive.

For `CCC(O)CNc1nc(SC)nc2sc3c(c12)CCN(C)C3` (stereo not drawn), the compound was classed as inactive.

For `CN1C(=O)C2(Nc3ccccc3-c3nc4ccccc4n32)c2ccccc21` (stereo not drawn), the result was inactive.

As for `O=C(N/N=C\c1cccc([N+](=O)[O-])c1O)C1COc2ccccc2O1` (stereo not drawn), the compound was called inactive.

For the compound `CCCCCN1C(=O)/C(=C/c2c(N3CCc4ccccc4C3)nc3ccccn3c2=O)SC1=S`, the call was inactive.

Turning to `COc1cccc2cc(C(=O)Nc3ccccc3C)/c(=N/O)oc12`, the call was inactive.

In the case of `Cn1cc(C(=O)N/N=C/C(Br)=C/c2ccccc2)ccc1=O`, the outcome was inactive.

`Clc1ccc(N/N=C/c2cccs2)nn1`: the compound was classed as inactive.

As for `C/C(=N\NC(=O)c1c(Br)c(C)nn1C)c1ccc(NC(=O)c2ccoc2C)cc1`, the compound was called inactive.

Consider `CCN(CC)Cc1c(C(=O)N/N=C/c2cccs2)nnn1-c1nonc1N`, for which the result was inactive.

With `Cc1ccnc(NC(=O)CCC(=O)N(CC(=O)NC2CCCCC2)C2CCCC2)c1`, the result was inactive.

With `COC(=O)C1C(=O)C2=C(CC1C)Nc1ccccc1NC2c1ccc(C)s1` (stereo not drawn), the call was inactive.

As for `CC(C(=O)NC1CCCCC1)N1CCN(C)CC1` (stereo not drawn), the compound was classed as inactive.

`CN(C)c1nnnn1-c1ccc(Oc2ccccc2)cc1`: the result was inactive.

Take `COC(=O)c1sccc1NC(=S)NCc1ccc(Cl)cc1`: the outcome was inactive.

In the case of `CC1CCN(C(=O)CSc2nnc(Cc3cc(=O)[nH]c(=O)[nH]3)n2-c2ccc(Cl)cc2)CC1`, the outcome was inactive.

For `Cn1nnnc1SCC(=O)Nc1ccccc1-c1ccccc1`, the outcome was inactive.

Turning to `CCOc1cc(S(=O)(=O)N2CCN(CC)CC2)ccc1Cl`, the compound was called inactive.

As to `Cc1cc(C)n2nc(SCn3nnc4ccccc4c3=O)nc2n1`, the outcome was inactive.

Turning to `Cc1ccc2cc(CN(Cc3ccc(F)cc3)Cc3nnnn3C3CCCC3)c(=O)[nH]c2c1`, the outcome was inactive.

On to `CCCCCCNC1=NCCS1`, for which the compound was classed as inactive.

Consider `CCCCCCCCC1=NCCc2c1[nH]c1ccccc21`, for which the call was inactive.

Turning to `CN(C)CCSc1nnc2[nH]c3ccccc3c2n1`, the compound was classed as inactive.

Regarding `COc1ccc(-n2ncc3c(NCc4ccccn4)ncnc32)cc1`, the outcome was inactive.

Regarding `CC1=C([N+](=O)[O-])C(c2cccc(Br)c2)C2=C(N1)c1ccccc1C2=O` (stereo not drawn), the compound was called inactive.

`O=C(O)C1Cc2ccccc2CN1S(=O)(=O)c1ccc2ccccc2c1` (stereo not drawn): the compound was called inactive.

For `CC(=O)c1c(C)[nH]c(C(=O)CSc2nnc(-c3ccc(Cl)cc3)n2CC2CCCO2)c1C` (stereo not drawn), the call was inactive.

In the case of `O=C(CSc1nc2ncc(Cl)cc2[nH]1)NCC(=O)Nc1ccc(F)c(F)c1F`, the outcome was inactive.

Take `CC1(C)CC(N2CCN(c3ccccc3)CC2)=CC(=[N+]2CCCC2)C1`: the outcome was inactive.

For `CCCCCCC(=O)N(O)C1CC(=O)N(Cc2ccccc2)C1=O` (stereo not drawn), the result was inactive.

As to `Cc1ccc(OCC(O)Cn2c(N)nc3c2c(=O)n(C)c(=O)n3C)cc1` (stereo not drawn), the outcome was inactive.

With `C=CCn1c(C)c(C(C)=O)c(N2CCCC2)nc1=S`, the result was inactive.

For `CCOC(=O)C1=C(C(C)=O)C(c2cccnc2)C(C#N)=C(N)O1` (stereo not drawn), the call was inactive.

Consider `COc1ccc(CN2CCSCC2)cc1C`, for which the compound was called inactive.

As for `Cc1ccc(NC(=O)CN(C)C(=O)Cn2ccsc2=N)cc1`, the call was inactive.

Consider `CC(C)NC(=O)c1cc(-c2ccc(Br)cc2)on1`, for which the result was inactive.

As to `Cc1ccccc1-c1ncc(CN2CCN(C3CCCC3)C(CCO)C2)cn1` (stereo not drawn), the compound was classed as inactive.

Take `Nc1nc2n(n1)C(c1ccco1)CC(c1ccc(Cl)c(Cl)c1)N2` (stereo not drawn): the compound was called inactive.

For `CC(=O)Nc1cc(-c2ccc(Cl)cc2)[nH]n1`, the result was inactive.

Turning to `CCN(CC)CCNC(=O)c1cccc(NC(=O)C(=O)c2cc(Br)ccc2NC(C)=O)c1`, the result was inactive.

For the compound `O=C(NC(=C(Cl)Cl)S(=O)(=O)c1ccc(Cl)cc1)c1ccccc1`, the compound was called inactive.

In the case of `COc1ccc(NS(=O)(=O)c2cccc(NC(=O)c3ccccn3)c2)cc1`, the compound was called inactive.

With `CCCCCCCCCCCCC/C=C/[C@@H](O)[C@@H](N)CO`, the compound was called inactive.

Regarding `COc1ccc(OC)c(S(=O)(=O)N2CCC(C(=O)NCCc3ccc(OC)c(OC)c3)CC2)c1`, the outcome was inactive.

In the case of `Cc1nnc(SCc2cnc(-c3ccc(C(C)C)cc3)s2)n1C`, the call was inactive.

Consider `O=C(C[n+]1cc(-c2ccccc2)n2c1CCC2)c1cccs1`, for which the outcome was inactive.

With `Cc1ccc(-n2c(Cc3noc4ccccc34)n[nH]c2=S)cc1`, the compound was called inactive.

Take `CCc1nnc(NS(=O)(=O)c2ccc(NC(=S)NC(=O)/C=C/c3ccc([N+](=O)[O-])cc3)cc2)s1`: the result was inactive.

For the compound `CCN(CC)CCCNC(=O)c1c(O)c2c([nH]c1=O)CCCC2`, the compound was classed as inactive.

In the case of `CCSc1nc(C)cc(C)c1S(=O)(=O)c1ccccc1C`, the compound was called inactive.

Turning to `Nc1cccc2c(=O)c3ccccc3[nH]c12`, the compound was called inactive.

In the case of `Cc1[nH]c2ccccc2c1/C=C/c1nc2ccccc2c(=O)[nH]1`, the result was inactive.

With `O=c1ccn(CCc2c[nH]c3ccccc23)c2c1CCCC2`, the result was inactive.

Turning to `Cc1ccc2[nH]c(C(=O)O)c(NC(=O)CN3CCN(c4cccc(C)c4C)CC3)c2c1`, the result was inactive.

For `CC1CCC[C@H](O)CCCCCc2cc(O)cc(O)c2C(=O)O1` (stereo partly drawn), the compound was classed as inactive.

For `O=C(O)c1ccc(S(=O)(=O)NC2CC2)cc1`, the compound was called inactive.

Regarding `c1cc2c(cc1C1CCCCC1)c1c3n2CCN=C3CCC1`, the compound was called inactive.

As to `CC1(C)CC(=O)C(C=NCC2CCN(C(=O)Cc3ccccc3)CC2)=C(O)C1`, the compound was classed as inactive.

Regarding `CC(C)(C)c1nc(SCC(=O)NCc2ccco2)c2ccccc2n1`, the outcome was inactive.

With `O=C(CSc1nc2c(c(=O)n1-c1ccc(F)cc1)SCC2)NCc1ccco1`, the result was inactive.

For the compound `O=C(CSc1ncc(-c2ccc(F)cc2)[nH]1)NCc1ccco1`, the compound was classed as inactive.

As for `COc1ccccc1Nc1nc(NCc2ccco2)c2ccccc2n1`, the compound was called inactive.

On to `c1ccc(CN2CCN(c3nc(NCc4ccco4)c4ccccc4n3)CC2)cc1`, for which the compound was called inactive.

`CC1CCCN(C(=O)Cn2c(=O)oc3cc(S(=O)(=O)N4CCCCC4)ccc32)C1` (stereo not drawn): the call was inactive.

As for `COc1ccc(CSCCN)cc1Cl`, the compound was called inactive.

Regarding `CCCOc1ccc(C2=CSC3=NCCN23)cc1Cl`, the compound was called inactive.

For `c1ccn(-c2ccc(-c3ccn[nH]3)cc2)c1`, the outcome was inactive.

Turning to `O=C(NCc1ccco1)c1ccc2c(c1)N(Cc1ccccc1)CCS2`, the compound was called inactive.
